# Experimental data as given in PubChem BioAssay (EPA / NIEHS).
# Several values for one entry are separate records, joined by “and”; a condition that tells them apart may be missing. Equal values may be shown once. Records with an inconclusive call do not appear. More than one record can exist for a structure, and the calls need not agree. Activity calls are given as the source filed them. Rule for the calls, unless noted: active = hit-call score of the fitted dose curve at least 0.9, where 1 is the maximum; inactive = score below 0.9.
# How the values were obtained:
# [1] = BSK_BT_PBMCCytotoxicity: PBMC Cytotoxicity Assessment in the BioMAP Diversity Plus: BT Assay (AID 2284225); details: primary human B cells with PBMC;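 note: PBMC viability measured by Alamar Blue dye reduction fluorescence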
# Summary of the method: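 Viability by Alamar Blue reduction (6 h, ex/em 546/580 nm) after 90 h culture of SEB/TSST-1-activated PBMC (20 ng/mL each) given compound 1 h before activation. DMSO served as baseline for curve fitting.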
# [2] = read-out: Secreted IgG (sIgG), gene 3500; experiment: BSK_BT_sIgG: BioMAP Diversity Plus: BT Assay for Secreted IgG (sIgG) Biomarker Activity (AID 2284226); details: primary human B cells with PBMC
# Summary of the method: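 Cells (B cells with peripheral blood mononuclear cells) are dosed, cultured 24 h, then supernatant IgG is measured by ELISA. DMSO serves as negative control; curves are fitted for signal increase.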
# [3] = read-out: Interleukin 6 (IL6), IL6 (gene 3569); experiment: BSK_BT_xIL6: BioMAP Diversity Plus: BT Assay for Interleukin 6 (IL6) Biomarker Activity (AID 2284228); details: primary human B cells with PBMC
# Summary of the method: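 Human B cell plus PBMC co-culture exposed to test chemical for 24 h; secreted IL-6 quantified by Luminex xMAP bead assay. Activity fitted in the positive direction against DMSO as negative control and baseline.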
# [4] = read-out: Interleukin 17A (IL17A), IL17A (gene 3605); experiment: BSK_BT_xIL17A: BioMAP Diversity Plus: BT Assay for Interleukin 17A (IL17A) Biomarker Activity (AID 2284229); details: primary human B cells with PBMC
# Summary of the method: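 B cells co-cultured with PBMC were exposed to test chemicals, and secreted IL-17A was quantified 24 h after dosing by Luminex xMAP bead immunoassay. Activity was fitted in the gain direction against DMSO as baseline.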
# [5] = read-out: Tumor necrosis factor (Homo sapiens) (UniProt P01375); experiment: BSK_BT_xTNFa: BioMAP Diversity Plus: BT Assay for Tumor necrosis factor alpha (TNF-alpha) Biomarker Activity (AID 2284230); details: primary human B cells with PBMC
# Summary of the method: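 Endpoint derived in the positive direction versus DMSO vehicle. Cells: B cells together with PBMC, exposed 24 h before TNF-alpha in the medium was read on the Luminex xMAP platform.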
# [6] = read-out: Vascular cell adhesion molecule 1 (VCAM1), VCAM1 (gene 7412); experiment: BSK_MyoF_VCAM1: BioMAP Diversity Plus: MyoF Assay for Vascular cell adhesion molecule 1 (VCAM1) Biomarker Activity (AID 2284231); details: primary human lung fibroblasts
# Summary of the method: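 Primary human lung fibroblasts were dosed with test chemical for 24 h, then cell-surface VCAM-1 was measured by ELISA. Activity was fitted in the positive direction against DMSO as negative control and baseline.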
# [7] = read-out: Collagen I, COL1A1 (gene 1277); experiment: BSK_MyoF_CollagenI: BioMAP Diversity Plus: MyoF Assay for Collagen I Biomarker Activity (AID 2284238); details: primary human lung fibroblasts
# Summary of the method: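 Human lung fibroblasts were exposed to test chemical for 24 h, then Collagen I was quantified by ELISA. Activity was fitted in the increasing direction against DMSO as the negative control and baseline.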
# [8] = BSK_BT_Bcell_Proliferation: Viability Assessment in the BioMAP Diversity Plus: BT Assay for B cell Proliferation (AID 2284227); details: primary human B cells with PBMC
# Summary of the method: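 Using a human primary B cell–PBMC co-culture, the assay measures total protein by sulforhodamine B absorbance as a gauge of proliferation after 72 h. Analysis followed the positive fitting direction with DMSO as baseline.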
# [9] = read-out: Collagen III, COL3A1 (gene 1281); experiment: BSK_MyoF_CollagenIII: BioMAP Diversity Plus: MyoF Assay for Collagen III Biomarker Activity (AID 2284239); details: primary human lung fibroblasts
# Summary of the method: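 Human lung fibroblasts were dosed with chemicals and, 24 hours later, collagen III was measured by ELISA. Activity was fitted in the positive direction against the DMSO negative-control baseline.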
# [10] = CCTE_Mundy_HCI_hNP1_Pro_ResponderAvgInten: CCTE's Proliferation Assay in human neuroprogenitor cells, Mundy Lab (AID 2284224; active = hit-call score of the fitted dose curve at least 0.9, where 1 is the maximum)
# Summary of the method: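 Proliferation was scored as BrdU labelling intensity in human neural progenitors derived from WA09 embryonic cells, measured 26.25 hours after chemical dosing. Activity was fitted relative to DMSO.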
# [11] = CCTE_Mundy_HCI_hNP1_Casp3_7: CCTE's Caspase-Glo 3/7 Assay in human neuroprogenitor cells for Apoptosis, Mundy Lab (AID 2284240)
# Summary of the method: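 Apoptosis is scored by activated caspase-3/7 luminescence in WA09-derived neural progenitor cells, measured 26.5 h after chemical dosing. Values represent gain of signal relative to DMSO vehicle.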
# [12] = CCTE_Mundy_HCI_hNP1_CellTiter: CCTE's Cell Titer-Glo 2 Assay in human neuroprogenitor cells for Viability, Mundy Lab (AID 2284241; active = hit-call score of the fitted dose curve at least 0.9, where 1 is the maximum)
# Summary of the method: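 Human neural progenitor cells (hNP1, WA09-derived) were plated on poly-L-ornithine/laminin and grown 40 to 44 hours at 37 °C, 5% CO2 before chemical addition. Twenty-four hours later, ATP was measured by CellTiter-Glo luminescence; loss of signal versus DMSO indicates reduced viability.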
# [13] = CCTE_Mundy_HCI_Cortical_Synap_Neur_Matur_SynapseCount: CCTE's Synaptogenesis and Neurite Maturation Assay in rat cortical cells for Synapse Count, Mundy Lab (AID 2284218)
# Summary of the method: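 Cells were plated, allowed 2 hr to attach, treated with AraC at DIV 5, then exposed to chemicals from DIV 7 until DIV 12. After fixation and MAP2/synaptophysin immunolabelling, synapses per neuron were quantified by automated imaging against DMSO.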
# [14] = CCTE_Mundy_HCI_Cortical_Synap_Neur_Matur_NeuriteCount: CCTE's Synaptogenesis and Neurite Maturation Assay in rat cortical cells for Neurite Count, Mundy Lab (AID 2284222);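 note: exposure from day 7 to day 12 in vitro with readout at day 12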
# Summary of the method: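 In this multiplexed morphology readout, rat primary cortical neurons are fixed at DIV 12 following dosing at DIV 7 and stained for MAP2, synaptophysin and nuclei. High-content image analysis yields neurite count.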
# [15] = CCTE_Mundy_HCI_Cortical_Synap_Neur_Matur_CellBodySpotCount: CCTE's Synaptogenesis and Neurite Maturation Assay in rat cortical cells for Cell Body Spot Count, Mundy Lab (AID 2284223)
# Summary of the method: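 Rat primary cortical cultures received AraC at DIV 5 to arrest glia, were dosed with chemical at DIV 7 with media change, and were fixed at DIV 12 (288.33 h). Synaptophysin puncta on MAP2-positive cell bodies per neuron were counted by high-content imaging versus DMSO.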
# [16] = CCTE_Mundy_HCI_Cortical_NOG_BPCount: CCTE's Neurite Outgrowth Assay in rat cortical cells for Branch Point Count, Mundy Lab (AID 2284237)
# Summary of the method: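 Measured 50.33 h after dosing, this morphology endpoint uses rat primary cortical cultures labelled for betaIII-tubulin. Branch points are quantified by high-content imaging, with DMSO as negative control and baseline.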
# [17] = UKN2_HCS_IMR90_cell_viability: Viability Assessment in the University of Konstanz (UKN) Leist Lab Neural Crest Cell Migration Assay in human induced IMR90 Pluripotent Stem Cells (UKN2) (AID 2284233);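 note: cells exposed to compound for 24 h after a 24 h migration phase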
# Summary of the method: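 After calcein-AM/Hoechst staining, viability is quantified by high-content fluorescence imaging, relative to DMSO, in iPSC (IMR90)-derived neural crest cells. Exposure lasts 24 h, starting after a 24 h migration period on PLO/laminin/fibronectin coating.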
# [18] = CCTE_Mundy_HCI_Cortical_NOG_NeuronCount: CCTE's Neurite Outgrowth Assay in rat cortical cells for Neuron Count, Mundy Lab (AID 2284236; active = hit-call score of the fitted dose curve at least 0.9, where 1 is the maximum;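 note: neurons counted by imaging betaIII-tubulin and Hoechst stained cortical cells; cells exposed to compound for about 48 hours before fixation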)
# Summary of the method: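 Read-out: neuron number by high-content imaging of betaIII-tubulin (Alexa Fluor-488) and Hoechst-labelled rat primary cortical cells.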
# [19] = CCTE_Mundy_HCI_Cortical_Synap_Neur_Matur_NeuronCount: CCTE's Synaptogenesis and Neurite Maturation Assay in rat cortical cells for Neuron Count, Mundy Lab (AID 2284242; active = hit-call score of the fitted dose curve at least 0.9, where 1 is the maximum)
# Summary of the method: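 Cortical cells from rat are plated, treated with AraC at DIV 5, and exposed to test chemicals with a media change at DIV 7. At DIV 12 they are fixed and immunostained (MAP2, synaptophysin), and imaged neuron counts are compared against DMSO controls.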
# Chain of Tumor necrosis factor (Homo sapiens) (P01375 whole entry, looked up): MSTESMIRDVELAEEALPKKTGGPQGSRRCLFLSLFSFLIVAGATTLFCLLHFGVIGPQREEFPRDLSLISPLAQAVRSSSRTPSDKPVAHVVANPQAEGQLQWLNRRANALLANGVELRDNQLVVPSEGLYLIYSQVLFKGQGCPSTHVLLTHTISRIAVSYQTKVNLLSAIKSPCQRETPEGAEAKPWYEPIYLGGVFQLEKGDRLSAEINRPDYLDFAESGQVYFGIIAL
structure (smiles),measurement,setting,value
Oc1c(Cl)cc(Cl)c(Cl)c1Cl,outcome,[1],inactive
same,AC50,[2],33.5 µM (active)
same,outcome,[3],inactive
same,outcome,[4],inactive
same,outcome,[5],inactive
same,AC50,[6],11.6 µM (active)
same,AC50,[7],20 µM (active)
CC1=CC=C(C(C)C)CC1,outcome,[1],inactive
same,AC50,[2],20 µM (active)
same,outcome,[8],inactive
same,outcome,[3],inactive
same,outcome,[4],inactive
same,outcome,[5],inactive
same,outcome,[6],inactive
same,outcome,[7],inactive
C[N+](C)(C)CCCNS(=O)(=O)C(F)(F)C(F)(F)C(F)(F)C(F)(F)C(F)(F)C(F)(F)C(F)(F)C(F)(F)F,outcome,[1],inactive
same,AC50,[2],52.4 µM (active) and 52.6 µM (active)
same,outcome,[8],inactive
same,outcome,[3],inactive
same,AC50,[4],30 µM (active)
same,AC50,[5],30 µM (active) and 20.4 µM (active)
same,AC50,[6],44.5 µM (active) and 57 µM (active)
same,AC50,[7],48.6 µM (active) and 48.1 µM (active)
CCOC(=O)C1=NOC(c2ccccc2)(c2ccccc2)C1,outcome,[1],inactive
same,AC50,[2],20 µM (active)
same,AC50,[3],6.05 µM (active)
same,outcome,[4],inactive
same,outcome,[5],inactive
same,outcome,[6],inactive
same,outcome,[7],inactive
CCOC(=O)/C=C\C(=O)OCC,outcome,[1],inactive
same,outcome,[2],inactive
same,outcome,[3],inactive
same,outcome,[4],inactive
same,outcome,[5],inactive
same,outcome,[6],inactive
same,outcome,[7],inactive
CC=C(C)C(C)=O,outcome,[1],inactive
same,outcome,[2],inactive
same,outcome,[8],inactive
same,outcome,[3],inactive
same,outcome,[4],inactive
same,outcome,[5],inactive
same,outcome,[6],inactive
same,outcome,[7],inactive
same,outcome,[9],inactive
Cc1c(O)cccc1O,outcome,[1],inactive
same,outcome,[2],inactive
same,outcome,[3],inactive
same,outcome,[4],inactive
same,outcome,[5],inactive
same,outcome,[6],inactive
same,outcome,[7],inactive
O=C(O)C(F)(F)C(F)(F)C(F)(F)C(F)(F)C(=O)O,outcome,[10],inactive
same,outcome,[1],inactive
same,outcome,[2],inactive
same,outcome,[3],inactive
same,outcome,[4],inactive
same,AC50,[5],2.64 µM (active)
same,outcome,[5],inactive
same,outcome,[6],inactive
same,outcome,[7],inactive
same,outcome,[11],inactive
same,outcome,[12],inactive
Cc1noc(NS(=O)(=O)c2ccc(N)cc2)c1C,outcome,[13],inactive
same,outcome,[14],inactive
same,outcome,[15],inactive
same,outcome,[16],inactive
same,outcome,[11],inactive
same,outcome,[12],inactive
CCCCNS(=O)(=O)c1ccccc1,outcome,[13],inactive
same,outcome,[14],inactive
same,outcome,[15],inactive
same,outcome,[17],inactive
same,outcome,[18],inactive
same,outcome,[16],inactive
same,outcome,[11],inactive
same,outcome,[12],inactive
same,outcome,[19],inactive
Cc1c(C(=O)c2c[nH]n(C)c2=O)ccc(S(C)(=O)=O)c1C1=NOCC1,outcome,[13],inactive
same,outcome,[14],inactive
same,outcome,[15],inactive
same,outcome,[16],inactive
same,outcome,[11],inactive
same,outcome,[12],inactive
CC(Cl)COP(=O)(OCC(C)Cl)OCC(C)Cl (centres undefined),outcome,[1],inactive
same,outcome,[2],inactive
same,outcome,[3],inactive
same,outcome,[4],inactive
same,outcome,[5],inactive
same,outcome,[6],inactive
same,outcome,[7],inactive
CC(C)c1cccc(C(C)C)c1N,outcome,[1],inactive
same,outcome,[2],inactive
same,outcome,[3],inactive
same,outcome,[4],inactive
same,outcome,[5],inactive
same,outcome,[6],inactive
same,outcome,[7],inactive
